“And” between values parts separate entries of the source, which are not always exact repeats. Identical values can stand only once. About 83,000 compounds went through this panel and 20% of them were active in at least one assay; those are over-represented in the sample as a whole.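 Step 1: grow cells in 96-well plates. Step 2: add test compound at a single concentration. Step 3: incubate 48 h. Step 4: record percent growth.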 The source made the active and inactive calls. Rule for the calls: active = growth percent below 10; inactive = the rest.
Columns and labels:
Assay in all cases: NCI-60 one-dose screen, 48 h (100 = growth as untreated, 0 = no growth, -100 = all killed)
UO-31 renal = conditions: 10 µM unless noted
TK-10 renal = tested on: TK-10 renal
ACHN renal = conditions: 10 µM unless noted
CAKI-1 renal = conditions: 10 µM unless noted
A498 renal = conditions: 10 µM unless noted
HL-60(TB) leukemia = conditions: 10 µM unless noted
MOLT-4 leukemia = conditions: 10 µM unless noted
SR leukemia = conditions: 10 µM unless noted
RPMI-8226 leukemia = conditions: 10 µM unless noted
OVCAR-5 ovarian = conditions: 10 µM unless noted
OVCAR-4 ovarian = conditions: 10 µM unless noted
SK-OV-3 ovarian = conditions: 10 µM unless noted
IGROV1 ovarian = conditions: 10 µM unless noted
OVCAR-3 ovarian = conditions: 10 µM unless noted
HS 578T breast = conditions: 10 µM unless noted
NCI/ADR-RES ovarian = conditions: 10 µM unless noted
T-47D breast = conditions: 10 µM unless noted
BT-549 breast = conditions: 10 µM unless noted
MDA-MB-435 melanoma = conditions: 10 µM unless noted
OVCAR-8 ovarian = conditions: 10 µM

Measured: growth

Cc1c(N)nc([C@H](CC(N)=O)NC[C@H](N)C(N)=O)nc1C(=O)N[C@H](C(=O)N[C@H](C)[C@@H](O)[C@H](C)C(=O)N[C@H](C(=O)NCCc1nc(-c2nc(C(=O)NCCC[S+](C)C)cs2)cs1)[C@@H](C)O)C(OC1OC(CO)C(O)C(O)C1OC1OC(CO)C(O)C(OC(N)=O)C1O)c1cnc[nH]1 (some centres undefined)
42.4% (inactive) and -73.8% (active): TK-10 renal; 25 µM
active: ACHN renal -6.04% [2.5 µM] | SR leukemia -4.59% [2.5 µM] | HS 578T breast -2.02% [2.5 µM]
inactive: UO-31 renal 39.9% [2.5 µM] | TK-10 renal; 2.5 µM 89.5% | CAKI-1 renal 26.4% [2.5 µM] | A498 renal 84.1% [2.5 µM] | HL-60(TB) leukemia 81.8% [2.5 µM] | MOLT-4 leukemia 67.1% [2.5 µM] | RPMI-8226 leukemia 76.4% [2.5 µM] | OVCAR-5 ovarian 59.5% [2.5 µM] | OVCAR-4 ovarian 104% [2.5 µM] | SK-OV-3 ovarian 98% [2.5 µM] | IGROV1 ovarian 42.3% [2.5 µM] | OVCAR-3 ovarian 83.5% [2.5 µM] | NCI/ADR-RES ovarian 39.3% [2.5 µM] | T-47D breast 92.2% [2.5 µM] | BT-549 breast 54% [2.5 µM] | MDA-MB-435 melanoma 85.1% [2.5 µM]

CC1CCC2(NC1)OC1CC3C4CCC5CC(OC6OC(CO)C(OC7OC(CO)C(O)C(OC8OCC(O)C(O)C8O)C7OC7OC(CO)C(O)C(O)C7O)C(O)C6O)CCC5(C)C4CCC3(C)C1C2C (centres undefined)
active: TK-10 renal; 100 µM -97.4% and -87.3%

COC1CC(CC2CCC(C)C(C(C)C(=O)O)O2)OC2(OC(C)(C3CCC(C)(C4OC(C5OC(O)(CO)C(C)CC5C)CC4C)O3)CC2C)C1C (centres undefined)
active: TK-10 renal; 10 µM 4.27% | CAKI-1 renal 8.78% | A498 renal -68.8% | HL-60(TB) leukemia -56% | MOLT-4 leukemia -36.2% | SR leukemia -28.8% | RPMI-8226 leukemia -45% | OVCAR-3 ovarian 9.34% | BT-549 breast -52.6% | MDA-MB-435 melanoma -91.7%
inactive: UO-31 renal 13.3% | ACHN renal 16.2% | OVCAR-5 ovarian 14% | SK-OV-3 ovarian 44% | HS 578T breast 14.3% | NCI/ADR-RES ovarian 36.7% | T-47D breast 15.9%

NCCc1ccc(OCc2ccccc2)c(OCc2ccccc2)c1
active: SR leukemia -27.5%
inactive: UO-31 renal 51.2% | TK-10 renal; 10 µM 107% | ACHN renal 71.1% | CAKI-1 renal 81.6% | A498 renal 79% | HL-60(TB) leukemia 51.4% | MOLT-4 leukemia 78.1% | RPMI-8226 leukemia 69.7% | OVCAR-8 ovarian 79.3% | OVCAR-5 ovarian 105% | OVCAR-4 ovarian 86.3% | SK-OV-3 ovarian 91.2% | IGROV1 ovarian 75.2% | OVCAR-3 ovarian 88.3% | HS 578T breast 126% | NCI/ADR-RES ovarian 87.9% | T-47D breast 69.2% | BT-549 breast 89.4% | MDA-MB-435 melanoma 88.1%

COc1ccccc1/C=C(/C)[N+](=O)[O-]
inactive: UO-31 renal 78.7% and 83.1% | TK-10 renal; 10 µM 75.2% and 95% | ACHN renal 71.1% and 107% | CAKI-1 renal 85.8% and 95.1% | A498 renal 99.1% and 118% | HL-60(TB) leukemia 30.7% and 92.7% | MOLT-4 leukemia 13.9% and 102% | SR leukemia 10% and 92.3% | OVCAR-8 ovarian 85.6% and 103% | OVCAR-5 ovarian 104% and 91.1% | OVCAR-4 ovarian 105% and 102% | SK-OV-3 ovarian 115% and 81.6% | IGROV1 ovarian 71.5% and 95.9% | OVCAR-3 ovarian 78.2% and 101% | HS 578T breast 97.2% and 118% | NCI/ADR-RES ovarian 95.1% and 104% | T-47D breast 35.7% and 86.6% | BT-549 breast 83.6% and 101% | MDA-MB-435 melanoma 79.2% and 105%
0.614% (active) and 118% (inactive): RPMI-8226 leukemia

Oc1cc[c]([Hg][Cl])cc1
inactive: UO-31 renal 100% | TK-10 renal; 10 µM 110% | ACHN renal 99% | CAKI-1 renal 110% | A498 renal 107% | HL-60(TB) leukemia 102% | MOLT-4 leukemia 65.2% | SR leukemia 38.2% | RPMI-8226 leukemia 91.2% | OVCAR-8 ovarian 105% | OVCAR-5 ovarian 116% | OVCAR-4 ovarian 100% | SK-OV-3 ovarian 135% | IGROV1 ovarian 87.8% | OVCAR-3 ovarian 91% | HS 578T breast 85.5% | NCI/ADR-RES ovarian 107% | BT-549 breast 128% | MDA-MB-435 melanoma 96%

CC[C@](O)(C(=O)O)c1cc2n(c(=O)c1CO)Cc1cc3ccccc3nc1-2
active: UO-31 renal -61% | TK-10 renal; 10 µM 6.69% | ACHN renal -57.1% | CAKI-1 renal -28.8% | A498 renal -76.5% | HL-60(TB) leukemia -44.6% | MOLT-4 leukemia -38.3% | SR leukemia -20.3% | RPMI-8226 leukemia -36% | OVCAR-5 ovarian 9.24% | OVCAR-4 ovarian -19.4% | IGROV1 ovarian -48.1% | OVCAR-3 ovarian -42.3% | NCI/ADR-RES ovarian 2.02% | T-47D breast -6.44% | BT-549 breast -34.5% | MDA-MB-435 melanoma -81%
inactive: SK-OV-3 ovarian 12.4% | HS 578T breast 29.4%

CO[C@H](/C(C)=C/C=C/C(C)=C/c1coc(C)n1)[C@H](C)[C@H]1C[C@@H](O)[C@@]2(C)O[C@H]2/C=C/[C@@H](C)[C@@H]2C[C@@H](CC(=O)O2)C[C@H]2O[C@@H]2C(=O)O1
active: ACHN renal -10.3% | HL-60(TB) leukemia -36.9% | MOLT-4 leukemia 9.7% | SR leukemia -4.11% | RPMI-8226 leukemia -14.5% | OVCAR-4 ovarian -6.77% | IGROV1 ovarian -35.5% | OVCAR-3 ovarian -36.3% | HS 578T breast -2.81% | BT-549 breast 8.66% | MDA-MB-435 melanoma -59.2%
inactive: UO-31 renal 20.7% | TK-10 renal; 10 µM 37.2% | CAKI-1 renal 15% | A498 renal 26.1% | OVCAR-5 ovarian 34.2% | SK-OV-3 ovarian 32.3% | NCI/ADR-RES ovarian 19% | T-47D breast 64%

CC[C@@]1(O)C(=O)OCc2c1cc1n(c2=O)Cc2cc3ccccc3nc2-1
active: UO-31 renal -59.6% | TK-10 renal; 10 µM -8.5% | ACHN renal -72.6% | CAKI-1 renal -37.9% | A498 renal -77.4% | MOLT-4 leukemia -17.4% | SR leukemia -3.04% | RPMI-8226 leukemia -39.7% | OVCAR-5 ovarian -1.11% | OVCAR-4 ovarian -36.2% | SK-OV-3 ovarian 7.05% | IGROV1 ovarian -62.2% | OVCAR-3 ovarian -34% | NCI/ADR-RES ovarian -2.49% | T-47D breast -7.95% | BT-549 breast -39.9% | MDA-MB-435 melanoma -81.5%
inactive: HS 578T breast 22.6%

CC[n+]1c(-c2ccccc2)c2cc(N)ccc2c2ccc(N)cc21
inactive: UO-31 renal 63.5% | TK-10 renal; 10 µM 42% | ACHN renal 54.4% | CAKI-1 renal 81% | A498 renal 60.4% | HL-60(TB) leukemia 23.7% | MOLT-4 leukemia 23.7% | OVCAR-8 ovarian 18.6% | OVCAR-5 ovarian 49.4% | OVCAR-4 ovarian 11.6% | SK-OV-3 ovarian 47.3% | NCI/ADR-RES ovarian 87.6% | T-47D breast 11.2%
active: RPMI-8226 leukemia 7.63% | IGROV1 ovarian 9.12% | OVCAR-3 ovarian -0.305% | HS 578T breast 3.75% | BT-549 breast -35.7% | MDA-MB-435 melanoma -36%

COc1ccc(OC)c(/C=C/[N+](=O)[O-])c1
active: UO-31 renal -81.9% | TK-10 renal; 10 µM -31.9% | ACHN renal -67.9% | CAKI-1 renal -3.49% | HL-60(TB) leukemia 1.04% | MOLT-4 leukemia -4.18% | SR leukemia -13% | RPMI-8226 leukemia -28.9% | IGROV1 ovarian -4.14% | OVCAR-3 ovarian -59% | HS 578T breast 4.59% | BT-549 breast -45.5% | MDA-MB-435 melanoma 7.04%
inactive: A498 renal 18.5% | OVCAR-8 ovarian 11.8% | OVCAR-5 ovarian 20.2% | SK-OV-3 ovarian 64.7% | NCI/ADR-RES ovarian 17.7% | T-47D breast 16.6%

CC1=C2C(=O)[C@H]3[C@@H](CC=C4C[C@@H](O)CC[C@@]43C)[C@@H]2CC[C@]12O[C@@H]1C[C@H](C)CN[C@H]1[C@H]2C
inactive: UO-31 renal 72.6% | TK-10 renal; 10 µM 108% | ACHN renal 108% | CAKI-1 renal 103% | A498 renal 103% | HL-60(TB) leukemia 115% | MOLT-4 leukemia 96.9% | SR leukemia 95.2% | RPMI-8226 leukemia 92% | OVCAR-8 ovarian 89.3% | OVCAR-5 ovarian 94% | OVCAR-4 ovarian 96.3% | SK-OV-3 ovarian 101% | IGROV1 ovarian 26.1% | OVCAR-3 ovarian 140% | HS 578T breast 118% | NCI/ADR-RES ovarian 101% | T-47D breast 107% | MDA-MB-435 melanoma 98.2%

C[C@]12CC[C@H](O)CC1=CC[C@@H]1[C@@H]2CC[C@]2(C)C(=O)CC[C@@H]12
inactive: UO-31 renal 80.6% | TK-10 renal; 10 µM 96.2% | ACHN renal 108% | CAKI-1 renal 87.3% | A498 renal 92% | HL-60(TB) leukemia 85% | MOLT-4 leukemia 89% | RPMI-8226 leukemia 80.4% | OVCAR-5 ovarian 92.3% | OVCAR-4 ovarian 95.3% | SK-OV-3 ovarian 116% | IGROV1 ovarian 80.5% | OVCAR-3 ovarian 90.6% | HS 578T breast 130% | NCI/ADR-RES ovarian 99.1% | T-47D breast 96.4% | BT-549 breast 98.3% | MDA-MB-435 melanoma 90.3%
active: SR leukemia -4.91%

CCC(=O)OC1CCn2c1nc1c2C(=O)C(C)=C(N2CC2)C1=O (centres undefined)
inactive: HL-60(TB) leukemia 10.4% | MOLT-4 leukemia 70.5% | OVCAR-5 ovarian 13.5% | OVCAR-4 ovarian 13.2% | T-47D breast 70.2%
active: UO-31 renal -9.18% | TK-10 renal; 10 µM -5.86% | ACHN renal -25.3% | CAKI-1 renal -8.28% | A498 renal -77.6% | SR leukemia 1.48% | RPMI-8226 leukemia 2.94% | OVCAR-8 ovarian 3.32% | SK-OV-3 ovarian -53.8% | IGROV1 ovarian -6.18% | OVCAR-3 ovarian -18.5% | HS 578T breast -5.47% | NCI/ADR-RES ovarian 1.27% | BT-549 breast -79.1% | MDA-MB-435 melanoma -83.6%

Source: PubChem BioAssay (NCI)
